Source: PubChem BioAssay (Tox21)
Records with an inconclusive call do not appear. A call without a number means that no potency is given here. Calls of active or inactive are those of the source. Unless noted, calls come from the whole dose curve; as a rule, active = well fitted curve in the direction sought with a large enough effect in the repeat runs; inconclusive = weak or mixed curves; inactive = no such curve, though single readings can be large; an effect the other way counts as inactive or inconclusive. Positions of bridges follow the written chain, without caps; N, C: chain ends. Residues, ends and D or L forms follow the SMILES beside them.

What was measured:
[1] = qHTS assay for small molecule agonists of the p53 signaling pathway (AID 651631; calls by dose curve; note: nearly all actives have a fitted effect of over 15% in size; note: potency is the fitted concentration of half-maximal effect)
Summary of the method: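 HCT-116 p53RE-bla reporter line, 16 h compound treatment at 37 °C, then fluorescence after 2 h with B/G FRET substrate.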

[2] = qHTS assay for small molecules that induce genotoxicity in human embryonic kidney cells expressing luciferase-tagged ATAD5 (AID 651632); note: nearly all actives have a fitted effect of over 15% in size
Summary of the method: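 Test compounds were delivered by pin tool onto HEK293T reporter cells (2,000/well) expressing ATAD5 fused to luciferase. After 16 hr at 37C, 5% CO2, Amplite was added for 30 min at room temperature and luminescence was measured.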

[3] = qHTS assay for small molecule agonists of the p53 signaling pathway - cell viability (AID 651633; calls by dose curve;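 note: p53RE-bla HCT reporter cells with a stable beta-lactamase p53 reporter; nearly all actives have a fitted effect of over 30% in size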)
Summary of the method: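 p53RE-bla cells, seeded at 4,000 per well and rested 5 h at 37 C/5% CO2, received compounds in DMSO for 16 h at 37 C. CellTiter-Glo was then added, and luminescence was read after 30 min at room temperature to gauge cytotoxicity.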

[4] = qHTS assay for small molecules that induce genotoxicity in human embryonic kidney cells expressing luciferase-tagged ATAD5 - cell viability (AID 651634; calls by dose curve; note: nearly all actives have a fitted effect of over 25% in size)
Summary of the method: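 Quantitative high-throughput format. HEK293T cells expressing ATAD5 fused to luciferase were plated at 2,000 cells/well and treated 15.5 hr with compound versus DMSO. Viability was determined by fluorescent live-cell protease substrate, 30 min at 37C.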

[5] = qHTS assay for small molecule disruptors of the mitochondrial membrane potential - cell viability (AID 720634; calls by dose curve;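 note: human HepG2 liver cancer cells; nearly all actives have a fitted effect of over 20% in size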)
Summary of the method: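 Same-well counter-screen: following the MMP dye addition, CellTiter-Glo was added to 1 hr compound-treated HepG2 cells and luminescence read after 30 min at room temperature.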

[6] = qHTS assay for small molecule disruptors of the mitochondrial membrane potential (AID 720635); note: potency is the fitted concentration of half-maximal effect
Summary of the method: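 HepG2 cells (2,000/well) attached overnight at 37C, then took compound for 1 hr at 37C, 5% CO2. Mito-MPS dye was added for 30 min; fluorescence was read at 490/535 nm (monomers) and 540/590 nm (aggregates).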

[7] = qHTS assay to test for compound auto fluorescence at 590 nm (red) in HepG2 cells (AID 720674)
Summary of the method: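 Intrinsic compound fluorescence in the red window (Ex/Em 540/590 nm) is measured in attached HepG2 cells exposed for 1 hr, DMSO vehicle as baseline, benchmarked to Rose Bengal sodium.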

[8] = qHTS assay to test for compound auto fluorescence at 535 nm (green) in HepG2 cells (AID 720675)
[9] = qHTS assay to test for compound auto fluorescence at 460 nm (blue) in HEK293 cells (AID 720678)
Summary of the method: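 Blue read-out at excitation 405 nm and emission 460 nm follows overnight compound exposure of HEK293 cells at 37C in 5% CO2. Activity is given as auto fluorescence equivalency to triamterene.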

[10] = qHTS assay to test for compound auto fluorescence at 590 nm (red) in HEK293 cells (AID 720679)
Summary of the method: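 Red channel, Ex/Em 540/590nm; signal expressed as equivalency to Rose Bengal sodium. HEK293, 2,000 cells/well, 10% dialyzed FBS; 23 nL compound pinned after 4-5 hr attachment; overnight 37C/5% CO2 before reading.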

[11] = qHTS assay to test for compound auto fluorescence at 535 nm (green) in HEK293 cells (AID 720680)
[12] = qHTS assay to test for compound auto fluorescence at 460 nm (blue) in HEK293 cell free culture (AID 720681)
Summary of the method: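 Test compounds were pinned into cell-free culture medium (DMEM with 10% FBS) and fluorescence was read directly at Ex/Em 405/460 nm. Signals were expressed as fluorescence equivalents of triamterene, with DMSO vehicle as control.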

[13] = qHTS assay to test for compound auto fluorescence at 535 nm (green) in HEK293 cell free culture (AID 720682)
Summary of the method: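 Steps: dispense DMEM/10% FBS into empty wells; pin in compound or DMSO; measure fluorescence at 485/535 nm. Values are fluorescein equivalents.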

[14] = qHTS assay to test for compound auto fluorescence at 590 nm (red) in HEK293 cell free culture (AID 720683)
Summary of the method: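 Tox21 10K library compounds were pinned into cell-free DMEM with 10% FBS and fluorescence was read at excitation 540 nm. Activity is expressed as Rose Bengal sodium equivalency.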

[15] = qHTS assay to test for compound auto fluorescence at 590 nm (red) in HepG2 cell free culture (AID 720684)
Summary of the method: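 Ex 540 / Em 590 nm read of compound in cell-free MEM (10% FBS). Rose Bengal sodium reference.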

[16] = qHTS assay to test for compound auto fluorescence at 460 nm (blue) in HepG2 cell free culture (AID 720685)
Summary of the method: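 Cell-free plates of MEM plus 10% FBS received 23 nL compound or DMSO vehicle; blue-channel (405/460 nm) intensity scored against triamterene as reference fluorophore.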

[17] = qHTS assay to test for compound auto fluorescence at 535 nm (green) in HepG2 cell free culture (AID 720686)
[18] = qHTS assay to test for compound auto fluorescence at 460 nm (blue) in HepG2 cells (AID 720687)
Summary of the method: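 Cells (2,000/well in MEM with 10% FBS) attached overnight at 37 C, then were exposed to compound or DMSO for 1 hr at 37 C, 5% CO2. Fluorescence read at Ex/Em 405/460 nm, expressed as triamterene-equivalent signal.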

[19] = target: Glucocorticoid receptor (Homo sapiens) (UniProt P04150); test: qHTS assay to identify small molecule agonists of the glucocorticoid receptor (GR) signaling pathway (AID 720691; active = well fitted activation curve with a large enough effect in the signal ratio in the repeat runs, not every such curve was filed as active; the % refers to the signal ratio; note: potency is the fitted concentration of half-maximal effect); conditions: GR-bla HeLa, beta-lactamase reporter ratio, 18 h; activation: at 62.4 µM (top of the series)
Summary of the method: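 A HeLa cervical cancer line expressing GR and a glucocorticoid response element-driven beta-lactamase gene is treated with compounds for 18 h; LiveBLAzer B/G FRET substrate is then applied and fluorescence read.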

[20] = target: Glucocorticoid receptor (Homo sapiens) (UniProt P04150); test: qHTS assay to identify small molecule antagonists of the glucocorticoid receptor (GR) signaling pathway (AID 720692; active = well fitted inhibition curve with a large enough effect in the signal ratio in the repeat runs, not every such curve was filed as active; the % refers to the signal ratio)
Summary of the method: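 GRE-bla HeLa line, dex-stimulated (5 nM final). Compound exposure 18 h, 37 C. Beta-lactamase FRET read after 2 h RT substrate.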

Glucocorticoid receptor (Homo sapiens), sequence (P04150 whole entry, looked up): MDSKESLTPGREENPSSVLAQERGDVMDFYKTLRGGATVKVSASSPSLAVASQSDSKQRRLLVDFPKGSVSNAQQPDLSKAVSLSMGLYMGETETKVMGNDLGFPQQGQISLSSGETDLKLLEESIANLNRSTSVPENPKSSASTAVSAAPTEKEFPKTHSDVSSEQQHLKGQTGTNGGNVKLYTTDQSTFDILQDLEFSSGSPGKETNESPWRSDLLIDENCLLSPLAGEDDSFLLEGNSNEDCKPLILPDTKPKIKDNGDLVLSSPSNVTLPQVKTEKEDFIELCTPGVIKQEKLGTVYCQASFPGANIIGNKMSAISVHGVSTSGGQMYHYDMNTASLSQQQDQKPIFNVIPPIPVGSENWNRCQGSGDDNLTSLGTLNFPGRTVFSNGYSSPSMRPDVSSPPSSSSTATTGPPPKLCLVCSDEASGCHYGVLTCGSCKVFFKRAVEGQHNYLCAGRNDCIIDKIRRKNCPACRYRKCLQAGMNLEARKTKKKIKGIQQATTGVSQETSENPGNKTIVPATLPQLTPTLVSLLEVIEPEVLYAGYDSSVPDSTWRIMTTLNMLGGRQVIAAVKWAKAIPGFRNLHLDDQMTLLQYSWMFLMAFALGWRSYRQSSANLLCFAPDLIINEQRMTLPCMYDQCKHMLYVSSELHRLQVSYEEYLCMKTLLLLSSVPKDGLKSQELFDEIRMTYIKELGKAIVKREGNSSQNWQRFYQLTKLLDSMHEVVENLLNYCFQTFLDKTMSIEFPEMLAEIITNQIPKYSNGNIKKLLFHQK

| Compound | Potency [1] | Potency [2] | Potency [3] | Potency [4] | Potency [5] | Potency [6] | Potency [7] | Potency [8] | Potency [9] | Potency [10] | Potency [11] | Potency [12] | Potency [13] | Potency [14] | Potency [15] | outcome [16] | Potency [17] | outcome [18] | Potency [19] | Potency [20] |
| --- | --- | --- | --- | --- | --- | --- | --- | --- | --- | --- | --- | --- | --- | --- | --- | --- | --- | --- | --- | --- |
| CCOC(=O)CCC(=O)O[C@H]1[C@H](O[C@@H]2[C@@H](C)[C@H](O[C@H]3C[C@@](C)(OC)[C@@H](O)[C@H](C)O3)[C@@H](C)C(=O)O[C@H](CC)[C@@](C)(O)[C@H](O)[C@@H](C)C(=O)[C@H](C)C[C@@]2(C)O)O[C@H](C)C[C@@H]1N(C)C | inactive | inactive | inactive | inactive | inactive | inactive | inactive | inactive | inactive | inactive | inactive | inactive | inactive | inactive | inactive | inactive | inactive | inactive | inactive | inactive |
| N[C@@H](C(=O)N[C@@H]1C(=O)N2C(C(=O)O)=C(CSc3cn[nH]n3)CS[C@H]12)c1ccc(O)cc1 | inactive | inactive | inactive | inactive | inactive | inactive | inactive | inactive | inactive | inactive | inactive | inactive | inactive | inactive | inactive | inactive | inactive | inactive | inactive | inactive |
| CCCCCCCCCCCCCCCC(=O)OC[C@@H](COP(=O)([O-])OCC[N+](C)(C)C)OC(=O)CCCCCCCCCCCCCCC | inactive | inactive | inactive | inactive | inactive | inactive | inactive | inactive | inactive | inactive | inactive | inactive | inactive | inactive | inactive | inactive | inactive | inactive | inactive | inactive |
| O=P(O)(O)C(O)(Cc1cnc2ccccn12)P(=O)(O)O | inactive | inactive | inactive | inactive | inactive | inactive | inactive | inactive | inactive | inactive | inactive | inactive | inactive | inactive | inactive | inactive | inactive | inactive | inactive | inactive |
| CCOC(=O)Cc1cccc(-c2cc(CCCCCCc3ccc(O[C@H]4O[C@H](COC(C)=O)[C@@H](OC(C)=O)[C@H](OC(C)=O)[C@@H]4OC(C)=O)c(-c4cccc(CC(=O)OCC)c4)c3)ccc2O[C@H]2O[C@H](COC(C)=O)[C@@H](OC(C)=O)[C@H](OC(C)=O)[C@@H]2OC(C)=O)c1 | inactive | inactive | inactive | inactive | inactive | inactive | inactive | inactive | inactive | inactive | inactive | inactive | inactive | inactive | inactive |  | inactive | inactive |  |  |
| OC[C@@H](O)C(O)[C@H](O)CO | inactive | inactive | inactive | inactive | inactive | inactive | inactive | inactive | inactive | inactive | inactive | inactive | inactive | inactive | inactive |  | inactive | inactive | inactive | inactive |
| CCC(=O)OCC(=O)[C@@]1(OC(=O)CC)[C@H](C)C[C@H]2[C@@H]3CCC4=CC(=O)C=C[C@]4(C)[C@@]3(F)[C@@H](O)C[C@@]21C | inactive | inactive | inactive | inactive | inactive | 29.8 µM (active) | inactive | inactive | inactive | inactive | inactive | inactive | inactive | inactive | inactive | inactive | inactive | inactive |  |  |
| O=C[C@H](O)[C@@H](O)[C@H](O[C@H]1O[C@H](CO)[C@@H](O[C@H]2O[C@H](CO)[C@@H](O)[C@H](O)[C@H]2O)[C@H](O)[C@H]1O)[C@H](O)CO | inactive | inactive | inactive | inactive | inactive | inactive | inactive | inactive | inactive | inactive | inactive | inactive | inactive | inactive | inactive | inactive | inactive |  | inactive |  |
| CN1C(=O)CN2CCc3ccccc3C2c2cc(Cl)ccc21 (stereo not given) | 29.8 µM (active) | inactive | inactive | inactive | inactive | inactive | inactive | inactive | inactive | inactive | inactive | inactive | inactive | inactive | inactive | inactive | inactive | inactive | inactive |  |
| OCC(O)COc1ccc(Cl)cc1 (stereo not given) | inactive | inactive | inactive | inactive | inactive | inactive | inactive | inactive | inactive | inactive | inactive | inactive | inactive | inactive | inactive | inactive | inactive | inactive | inactive | inactive |
| C=C1CC2C3CCC4=CC(=O)C=C[C@]4(C)[C@@]3(F)[C@@H](O)C[C@]2(C)[C@@]1(O)C(=O)COC(C)=O (stereo not given in full) | inactive | inactive | inactive | inactive | inactive | inactive | inactive | inactive | inactive | inactive | inactive | inactive | inactive | inactive | inactive | inactive | inactive | inactive | 0.0151 µM (active) |  |
| NCCCC[C@H](NC(=O)[C@@H]1CCCN1C(=O)[C@@H]1CSSC[C@H](NC(=O)CNC(=O)CNC(=O)CN)C(=O)N[C@@H](Cc2ccc(O)cc2)C(=O)N[C@@H](Cc2ccccc2)C(=O)N[C@@H](CCC(N)=O)C(=O)N[C@@H](CC(N)=O)C(=O)N1)C(=O)NCC(N)=O (H-GGGCYFQNCPKG-NH2; disulfide 4-9) | inactive | inactive | inactive | inactive | inactive | inactive | inactive | inactive | inactive | inactive | inactive | inactive | inactive | inactive | inactive | inactive | inactive | inactive | inactive | inactive |
